Our source for the outcome and AC50 values is PubChem BioAssay (EPA / NIEHS).

Common to all, as to conditions: mRNA level, 48 h; actives raise or lower the signal
Read-out in experiment [1]: Early growth response protein 1 (EGR1) transcription factor, EGR1 (gene 1958)
As to the kind of experiment: LTEA_HepaRG_EGR1: Life Technologies and Expression Analysis (LTEA) Assay for Early growth response protein 1 (EGR1) transcription factor using HepaRG (AID 2283490). An outline of the steps: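 Differentiated HepaRG cells in serum-free induction medium exposed 48 hours, duplicate, to 8 half-log concentrations up to 100 uM in 0.5% DMSO. EGR1 mRNA measured by TaqMan qRT-PCR, normalized to ACTB, GAPDH, POLR2A; bidirectional fit versus DMSO.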

Read-out in experiment [2]: Ezrin (EZR), EZR (gene 7430)
As to the kind of experiment: LTEA_HepaRG_EZR: Life Technologies and Expression Analysis (LTEA) Assay for Ezrin (EZR) using HepaRG (AID 2283491). An outline of the steps:
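Differentiated human HepaRG cells, 48 h after plating, were exposed in serum-free induction medium for 48 hours to eight half-log concentrations up to 100 uM in 0.5% DMSO. EZR mRNA was measured by TaqMan qRT-PCR, normalized to ACTB, GAPDH and POLR2A, and fitted bidirectionally against DMSO.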

Read-out in experiment [3]: Cytochrome P450 3A7 (Homo sapiens) (UniProt P24462)
As to the kind of experiment: LTEA_HepaRG_CYP3A7: Life Technologies and Expression Analysis (LTEA) Assay for CYP3A7 using HepaRG (AID 2283492). An outline of the steps: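 CYP3A7 transcript measured by qRT-PCR (ACTB, GAPDH, POLR2A normalization) after 48 h chemical exposure of HepaRG cells in duplicate. Eight half-log concentrations, maximum 100 uM, 0.5% DMSO vehicle; bidirectional curve fitting against DMSO baseline.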

Read-out in experiment [4]: CYP3A5 (gene 1577)
Description: LTEA_HepaRG_CYP3A5: Life Technologies and Expression Analysis (LTEA) Assay for CYP3A5 using HepaRG (AID 2283493). An outline of the steps:
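HepaRG cells, plated 48 h then in serum-free induction medium, dosed in duplicate for 48 h with eight half-log concentrations up to 100 uM in 0.5% DMSO. Gene mRNA by Fluidigm TaqMan qRT-PCR, normalized to ACTB, GAPDH, POLR2A.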

Read-out in experiment [5]: Fatty Acid-Binding Protein 1 (FABP1), FABP1 (gene 2168)
Description: LTEA_HepaRG_FABP1: Life Technologies and Expression Analysis (LTEA) Assay for Fatty Acid-Binding Protein 1 (FABP1) using HepaRG (AID 2283494). An outline of the steps:
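Differentiated human HepaRG cells exposed 48 h in serum-free induction medium to eight half-log concentrations up to 100 uM (0.5% DMSO), duplicate. FABP1 mRNA by qRT-PCR, normalised to ACTB, GAPDH, POLR2A; bidirectional fitting against DMSO.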

Read-out in experiment [6]: Cytochrome P450 4A22 (Homo sapiens) (UniProt Q5TCH4)
As to the kind of experiment: LTEA_HepaRG_CYP4A22: Life Technologies and Expression Analysis (LTEA) Assay for Cytochrome P450 4A22 (CYP4A22) using HepaRG (AID 2283495). An outline of the steps: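 Gene expression measured by qRT-PCR against three housekeeping genes (ACTB, GAPDH, POLR2A), with gain or loss fitted relative to 0.5% DMSO vehicle. HepaRG cultures received 48 h chemical treatment, top concentration 100 uM, half-log steps, duplicate wells.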

Read-out in experiment [7]: Glutamate-cysteine ligase catalytic (GCLC), GCLC (gene 2729)
As to the kind of experiment: LTEA_HepaRG_GCLC: Life Technologies and Expression Analysis (LTEA) Assay for Glutamate-cysteine ligase catalytic (GCLC) using HepaRG (AID 2283498). An outline of the steps: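 Differentiated HepaRG cells exposed 48 h in serum-free induction medium, eight-point half-log series topping at 100 uM in 0.5% DMSO, duplicates. GCLC mRNA by qRT-PCR normalized to ACTB, GAPDH and POLR2A, fitted bidirectionally versus DMSO.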

Read-out in experiment [8]: growth arrest and DNA damage 45 (GADD45G), GADD45G (gene 10912)
As to the kind of experiment: LTEA_HepaRG_GADD45G: Life Technologies and Expression Analysis (LTEA) Assay for growth arrest and DNA damage 45 (GADD45G) using HepaRG (AID 2283499). An outline of the steps: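 GADD45G transcript level by qRT-PCR (housekeeping-normalized: ACTB, GAPDH, POLR2A) after 48 h chemical treatment of a single HepaRG lot in serum-free induction medium; eight-point half-log series up to 100 uM in 0.5% DMSO, duplicates, up- or down-regulation scored.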

Read-out in experiment [9]: Glutamate-cysteine ligase regulatory (GCLM), GCLM (gene 2730)
As to the kind of experiment: LTEA_HepaRG_GCLM: Life Technologies and Expression Analysis (LTEA) Assay for Glutamate-cysteine ligase regulatory (GCLM) using HepaRG (AID 2283500). An outline of the steps: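 Differentiated HepaRG cells exposed 48 h in serum-free induction medium to eight half-log concentrations up to 100 uM (0.5% DMSO). GCLM mRNA by TaqMan qRT-PCR, normalized to ACTB, GAPDH and POLR2A; bidirectional fit versus DMSO.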

Read-out in experiment [10]: Glutathione S-transferase M3 (GSTM3), GSTM3 (gene 2947)
Description: LTEA_HepaRG_GSTM3: Life Technologies and Expression Analysis (LTEA) Assay for Glutathione S-transferase M3 (GSTM3) using HepaRG (AID 2283501). An outline of the steps: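 GSTM3 transcript levels came from Fluidigm TaqMan qRT-PCR normalized to three housekeeping genes, fitted in both directions against DMSO. HepaRG cultures received chemicals for 48 h in serum-free induction medium (0.5% DMSO), 8 half-log concentrations up to 100 uM, duplicate.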

Read-out in experiment [11]: Heat shock 70 kDa protein 1 (HSPA1A), gene 3303
Description: LTEA_HepaRG_HSPA1A: Life Technologies and Expression Analysis (LTEA) Assay for Heat shock 70 kDa protein 1 (HSPA1A) using HepaRG (AID 2283502). An outline of the steps: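 Human HepaRG cells in serum-free induction medium were exposed in duplicate for 48 h to 8 half-log concentrations, highest 100 uM, in 0.5% DMSO. HSPA1A mRNA read by TaqMan qRT-PCR, normalized to ACTB, GAPDH, POLR2A, fitted bidirectionally against DMSO.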

Read-out in experiment [12]: Hypoxia-inducible factor 1-alpha (Homo sapiens) (UniProt Q16665)
As to the kind of experiment: LTEA_HepaRG_HIF1A: Life Technologies and Expression Analysis (LTEA) Assay for Hypoxia-inducible factor 1 (HIF1A) Trancription factor using HepaRG (AID 2283503). An outline of the steps:
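Differentiated HepaRG cells in serum-free induction medium exposed 48 h, in duplicate, to 8-point half-log series from 100 uM in 0.5% DMSO. HIF1A mRNA measured by TaqMan qRT-PCR, normalized to ACTB/GAPDH/POLR2A, fitted bidirectionally versus DMSO.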

Read-out in experiment [13]: 3-Hydroxy-3-Methylglutaryl-CoA Synthase 2 (HMGCS2), HMGCS2 (gene 3158)
As to the kind of experiment: LTEA_HepaRG_HMGCS2: Life Technologies and Expression Analysis (LTEA) Assay for 3-Hydroxy-3-Methylglutaryl-CoA Synthase 2 (HMGCS2) using HepaRG (AID 2283504). An outline of the steps:
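Readout is HMGCS2 transcript by qRT-PCR, housekeeping-normalised (ACTB/GAPDH/POLR2A) and fitted bidirectionally against 0.5% DMSO. Differentiated HepaRG cells received chemicals 48 h, duplicate wells, eight half-log concentrations topping at 100 uM.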

Read-out in experiment [14]: HGF (gene 3082)
Description: LTEA_HepaRG_HGF: Life Technologies and Expression Analysis (LTEA) Assay for Hepatocyte Growth Facto (HGF) using HepaRG (AID 2283505). An outline of the steps:
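HGF transcript was quantified by TaqMan qRT-PCR against three housekeeping genes after 48 h treatment of HepaRG cells. Exposure ran in duplicate over eight half-log steps topping at 100 uM in 0.5% DMSO vehicle.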

Read-out in experiment [15]: Insulin Like Growth Factor 1 (IGF1), IGF1 (gene 3479)
Description: LTEA_HepaRG_IGF1: Life Technologies and Expression Analysis (LTEA) Assay for Insulin Like Growth Factor 1 (IGF1) using HepaRG (AID 2283506). An outline of the steps: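 Differentiated HepaRG cells in serum-free induction medium, exposed 48 h in duplicate to 8 half-log concentrations up to 100 uM in 0.5% DMSO. IGF1 mRNA by Fluidigm qRT-PCR, normalised to ACTB, GAPDH and POLR2A.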

Read-out in experiment [16]: Intercellular Adhesion Molecule 1 (ICAM1), ICAM1 (gene 3383)
As to the kind of experiment: LTEA_HepaRG_ICAM1: Life Technologies and Expression Analysis (LTEA) Assay for Intercellular Adhesion Molecule 1 (ICAM1) using HepaRG (AID 2283507). An outline of the steps: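 ICAM1 transcript levels measured by qRT-PCR, normalized to three housekeeping genes (ACTB, GAPDH, POLR2A), after 48 h chemical exposure of HepaRG cells. Duplicate eight-point half-log series from 100 uM in 0.5% DMSO; gain or loss fitted against vehicle.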

Read-out in experiment [17]: Insulin-like growth factor-binding protein 1 (IGFBP1), IGFBP1 (gene 3484)
Description: LTEA_HepaRG_IGFBP1: Life Technologies and Expression Analysis (LTEA) Assay for Insulin-like growth factor-binding protein 1 (IGFBP1) using HepaRG (AID 2283508). An outline of the steps: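 Read-out is qRT-PCR transcript level normalized to three housekeeping genes, fitted in both directions against 0.5% DMSO. Differentiated HepaRG cells received eight half-log concentrations (top 100 uM) in duplicate for 48 h in serum-free induction medium.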

Read-out in experiment [18]: Interleukin 6 (IL6), IL6 (gene 3569)
Description: LTEA_HepaRG_IL6: Life Technologies and Expression Analysis (LTEA) Assay for Interleukin 6 (IL6) using HepaRG (AID 2283509). An outline of the steps:
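HepaRG cells exposed in duplicate for 48 h to eight half-log concentrations, top 100 uM, in 0.5% DMSO serum-free induction medium. mRNA measured by qRT-PCR, normalized to ACTB, GAPDH and POLR2A. Bidirectional fit versus DMSO.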

Read-out in experiment [19]: Cytochrome P450 7A1 (Homo sapiens) (UniProt P22680)
Description: LTEA_HepaRG_CYP7A1: Life Technologies and Expression Analysis (LTEA) Assay for Cytochrome P450 7A1 (CYP7A1) using HepaRG (AID 2283496). An outline of the steps: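 HepaRG cells plated 48 h, then switched to serum-free induction medium and exposed in duplicate for 48 h to 8-point half-log series from 100 uM in 0.5% DMSO. CYP7A1 mRNA by qRT-PCR (TaqMan), normalized to ACTB/GAPDH/POLR2A; bidirectional fit versus DMSO.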

Structures are written as SMILES. Activity calls are given as the source filed them. Rule for the calls: active = hit-call score of the fitted dose curve at least 0.9, where 1 is the maximum; inactive = score below 0.9.

Cytochrome P450 3A7 (Homo sapiens), sequence (P24462 whole entry, looked up): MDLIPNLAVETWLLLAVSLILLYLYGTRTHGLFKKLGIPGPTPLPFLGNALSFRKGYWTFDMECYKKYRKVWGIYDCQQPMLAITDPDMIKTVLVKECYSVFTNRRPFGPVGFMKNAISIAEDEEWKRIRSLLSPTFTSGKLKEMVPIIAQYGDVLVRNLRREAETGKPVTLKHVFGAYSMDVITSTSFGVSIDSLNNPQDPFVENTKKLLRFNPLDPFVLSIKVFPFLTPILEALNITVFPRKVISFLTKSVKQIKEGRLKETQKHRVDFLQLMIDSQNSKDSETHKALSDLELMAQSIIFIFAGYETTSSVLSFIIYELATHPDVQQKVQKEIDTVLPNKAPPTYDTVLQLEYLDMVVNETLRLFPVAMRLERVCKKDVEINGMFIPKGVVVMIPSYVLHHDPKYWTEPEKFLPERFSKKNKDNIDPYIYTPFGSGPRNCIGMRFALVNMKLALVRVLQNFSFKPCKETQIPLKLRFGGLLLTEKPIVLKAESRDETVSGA
Hypoxia-inducible factor 1-alpha (Homo sapiens), sequence (Q16665 whole entry, looked up): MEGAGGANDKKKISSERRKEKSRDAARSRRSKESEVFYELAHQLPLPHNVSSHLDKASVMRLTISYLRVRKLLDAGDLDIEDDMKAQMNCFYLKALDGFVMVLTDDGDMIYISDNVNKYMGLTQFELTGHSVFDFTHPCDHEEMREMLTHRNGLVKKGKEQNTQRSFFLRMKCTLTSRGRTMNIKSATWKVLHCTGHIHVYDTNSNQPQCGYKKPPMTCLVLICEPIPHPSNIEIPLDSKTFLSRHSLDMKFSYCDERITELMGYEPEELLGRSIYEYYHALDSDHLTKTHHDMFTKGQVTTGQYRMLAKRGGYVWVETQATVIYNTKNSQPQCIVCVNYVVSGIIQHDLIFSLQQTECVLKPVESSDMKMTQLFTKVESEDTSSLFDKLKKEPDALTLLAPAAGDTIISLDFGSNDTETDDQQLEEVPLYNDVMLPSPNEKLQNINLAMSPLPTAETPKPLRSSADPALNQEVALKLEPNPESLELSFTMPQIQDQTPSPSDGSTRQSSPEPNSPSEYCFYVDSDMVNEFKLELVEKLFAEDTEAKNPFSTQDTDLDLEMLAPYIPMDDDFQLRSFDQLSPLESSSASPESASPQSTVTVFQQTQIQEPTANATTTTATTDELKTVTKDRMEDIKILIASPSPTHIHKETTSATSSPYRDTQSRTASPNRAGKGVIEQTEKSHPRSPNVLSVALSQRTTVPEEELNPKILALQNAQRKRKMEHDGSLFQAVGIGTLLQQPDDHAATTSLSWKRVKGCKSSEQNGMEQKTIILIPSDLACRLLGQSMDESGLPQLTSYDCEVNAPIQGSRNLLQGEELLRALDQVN

Take `NCc1cccc(C2CCN(C(=O)c3ccc(C#Cc4ccccc4F)o3)CC2)c1`: the molecule was called inactive in [1], in [2], in [5], in [7], in experiment [8] and in experiment [9]. Further, the molecule was called inactive in experiment [10], in [11], in experiment [12], in [15], in [16] and in experiment [17]. The molecule was classed as inactive in [18]. Besides, the AC50 (commonly the midpoint of the concentration-response curve, whichever way the signal moves) in [3] was 77.7 µM (active); in [4], 81.1 µM (active); in experiment [6] it was 81 µM (active); in experiment [13], 93.8 µM (active); in [14], 79.5 µM (active).

On to `O=C(O)Cn1c(=O)n(Cc2ccc(Br)cc2F)c(=O)c2ccc(Cl)cc21`, for which the outcome in experiment [1], in experiment [2], in experiment [4], in experiment [5], in experiment [6] and in experiment [19] was inactive. Also, the molecule was called inactive in experiment [7], in experiment [8], in [9], in experiment [10], in experiment [11] and in experiment [12]. Moreover, the call in experiment [13], in experiment [15], in [16], in experiment [17] and in experiment [18] was inactive.

As for `O=C(O)Cc1cc(I)c(Oc2ccc(O)c(I)c2)c(I)c1`, the molecule was classed as inactive in experiment [1], in experiment [2] and in experiment [7]. Besides, the concentration at half-maximal activity (AC50) in [3] is 0.0294 µM (active); in experiment [4], 0.0881 µM (active); in experiment [5], 89.8 µM (active); in experiment [6] it was 0.063 µM (active); in [8], 70.3 µM (active); in [9], 79 µM (active). The concentration at half-maximal activity (AC50) in experiment [11] is 79.7 µM (active); in [13], 77.1 µM (active); in experiment [14] it was 66.8 µM (active); in experiment [15], 93.7 µM (active); in experiment [16], 64.4 µM (active); in experiment [17] it was 71.1 µM (active). In addition, the concentration at half-maximal activity (AC50) in [18] is 80.4 µM (active).
